Experimental data reported in PubChem BioAssay (EPA / NIEHS).
Calls of active or inactive are those of the source. The calls were made as follows: active = hit-call score of the fitted dose curve at least 0.9, where 1 is the maximum; inactive = score below 0.9.

How the values were obtained:
Conditions in all cases: mRNA level, 48 h; actives raise or lower the signal
[1] = read-out: DNA damage-inducible transcript 3 (DDIT3), DDIT3 (gene 1649); test: LTEA_HepaRG_DDIT3: Life Technologies and Expression Analysis (LTEA) Assay for DNA damage-inducible transcript 3 (DDIT3) using HepaRG (AID 2283488)
How it was run: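 Differentiated human HepaRG cells in serum-free induction medium were exposed in duplicate for 48 h to 8 concentrations (top 100 uM, half-log steps, 0.5% DMSO). DDIT3 mRNA measured by TaqMan qRT-PCR, normalized to ACTB/GAPDH/POLR2A; bidirectional fit versus DMSO.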

[2] = read-out: Pro-epidermal growth factor (Homo sapiens) (UniProt P01133); test: LTEA_HepaRG_EGF: Life Technologies and Expression Analysis (LTEA) Assay for Epidermal growth factor (EGF) using HepaRG (AID 2283489)
How it was run: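 Concentration-response mRNA assay: HepaRG cells dosed 48 h (max 100 uM, 0.5% DMSO), EGF measured by qRT-PCR and normalized to ACTB/GAPDH/POLR2A.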

[3] = read-out: Early growth response protein 1 (EGR1) transcription factor, EGR1 (gene 1958); test: LTEA_HepaRG_EGR1: Life Technologies and Expression Analysis (LTEA) Assay for Early growth response protein 1 (EGR1) transcription factor using HepaRG (AID 2283490)
How it was run: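 Differentiated human HepaRG cells in serum-free induction medium were exposed in duplicate for 48 h to eight concentrations (top 100 uM, half-log steps) in 0.5% DMSO. EGR1 mRNA was quantified by qRT-PCR, normalized to ACTB, GAPDH and POLR2A, and fitted bidirectionally versus DMSO.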

[4] = read-out: Ezrin (EZR), EZR (gene 7430); test: LTEA_HepaRG_EZR: Life Technologies and Expression Analysis (LTEA) Assay for Ezrin (EZR) using HepaRG (AID 2283491)
How it was run: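 Gain or loss of EZR mRNA is scored relative to 0.5% DMSO in human HepaRG cultures treated 48 h with test chemicals in duplicate, eight half-log concentrations from 100 uM.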

[5] = read-out: Cytochrome P450 3A7 (Homo sapiens) (UniProt P24462); test: LTEA_HepaRG_CYP3A7: Life Technologies and Expression Analysis (LTEA) Assay for CYP3A7 using HepaRG (AID 2283492)
How it was run: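 qRT-PCR of CYP3A7 in HepaRG lysates after 48 h treatment; concentration-response (8 points, max 100 uM) analysed bidirectionally relative to 0.5% DMSO controls.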

[6] = read-out: CYP3A5 (gene 1577); test: LTEA_HepaRG_CYP3A5: Life Technologies and Expression Analysis (LTEA) Assay for CYP3A5 using HepaRG (AID 2283493)
How it was run: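 Differentiated HepaRG cells in serum-free induction medium were dosed 48 h with test chemicals (8-point half-log series, top 100 uM, 0.5% DMSO, duplicate). CYP3A5 mRNA measured by qRT-PCR, normalized to ACTB, GAPDH, POLR2A; bidirectional fit versus DMSO.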

[7] = read-out: Fatty Acid-Binding Protein 1 (FABP1), FABP1 (gene 2168); test: LTEA_HepaRG_FABP1: Life Technologies and Expression Analysis (LTEA) Assay for Fatty Acid-Binding Protein 1 (FABP1) using HepaRG (AID 2283494)
How it was run: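 Differentiated human HepaRG cells were exposed in duplicate for 48 h in serum-free induction medium to 8-point half-log concentration series topping at 100 uM in 0.5% DMSO. FABP1 mRNA measured by TaqMan qRT-PCR, normalized to ACTB/GAPDH/POLR2A; bidirectional fit versus DMSO.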

[8] = read-out: Cytochrome P450 4A22 (Homo sapiens) (UniProt Q5TCH4); test: LTEA_HepaRG_CYP4A22: Life Technologies and Expression Analysis (LTEA) Assay for Cytochrome P450 4A22 (CYP4A22) using HepaRG (AID 2283495)
How it was run: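 Concentration-response (8 points, max 100 uM, 0.5% DMSO) in human HepaRG liver cells after 48 h exposure. CYP4A22 mRNA by TaqMan qRT-PCR with housekeeping-gene normalization.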

[9] = read-out: Cytochrome P450 7A1 (Homo sapiens) (UniProt P22680); test: LTEA_HepaRG_CYP7A1: Life Technologies and Expression Analysis (LTEA) Assay for Cytochrome P450 7A1 (CYP7A1) using HepaRG (AID 2283496)
How it was run: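 Gene expression endpoint in human HepaRG liver cells treated for 48 h with test chemicals (up to 100 uM, 0.5% DMSO). Values come from bidirectional concentration-response fitting versus DMSO.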

[10] = read-out: Glutathione S-Transferase (GSTA2), GSTA2 (gene 2939); test: LTEA_HepaRG_GSTA2: Life Technologies and Expression Analysis (LTEA) Assay for Glutathione S-Transferase (GSTA2) using HepaRG (AID 2283497)
How it was run: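 Human HepaRG cells, plated 48 h, then exposed in serum-free induction medium for 48 h to eight half-log concentrations up to 100 uM in 0.5% DMSO, duplicate. GSTA2 mRNA by qRT-PCR, normalized to ACTB/GAPDH/POLR2A; bidirectional fit versus DMSO.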

[11] = read-out: Glutamate-cysteine ligase catalytic (GCLC), GCLC (gene 2729); test: LTEA_HepaRG_GCLC: Life Technologies and Expression Analysis (LTEA) Assay for Glutamate-cysteine ligase catalytic (GCLC) using HepaRG (AID 2283498)
How it was run: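 Differentiated human HepaRG cells, plated 48 h then switched to serum-free induction medium, were exposed in duplicate for 48 h to 8 half-log concentrations topping at 100 uM in 0.5% DMSO. GCLC mRNA was quantified by qRT-PCR against ACTB, GAPDH and POLR2A.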

[12] = read-out: growth arrest and DNA damage 45 (GADD45G), GADD45G (gene 10912); test: LTEA_HepaRG_GADD45G: Life Technologies and Expression Analysis (LTEA) Assay for growth arrest and DNA damage 45 (GADD45G) using HepaRG (AID 2283499)
How it was run: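 Concentration-response in HepaRG: 48 h dosing, 0.5% DMSO, highest level 100 uM. GADD45G expression by qRT-PCR, normalised to endogenous controls; bidirectional fit to DMSO.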

[13] = read-out: Glutamate-cysteine ligase regulatory (GCLM), GCLM (gene 2730); test: LTEA_HepaRG_GCLM: Life Technologies and Expression Analysis (LTEA) Assay for Glutamate-cysteine ligase regulatory (GCLM) using HepaRG (AID 2283500)
How it was run: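 Differentiated human HepaRG cells exposed 48 h in serum-free induction medium to 8-point half-log concentrations (top 100 uM, 0.5% DMSO), in duplicate. GCLM mRNA quantified by qRT-PCR, normalized to ACTB, GAPDH, POLR2A; bidirectional fitting versus DMSO.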

[14] = read-out: Glutathione S-transferase M3 (GSTM3), GSTM3 (gene 2947); test: LTEA_HepaRG_GSTM3: Life Technologies and Expression Analysis (LTEA) Assay for Glutathione S-transferase M3 (GSTM3) using HepaRG (AID 2283501)
How it was run: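 Expression of GSTM3 is determined by qRT-PCR in human liver HepaRG cells treated 48 h with an 8-point half-log range from 100 uM in 0.5% DMSO.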

[15] = read-out: Heat shock 70 kDa protein 1 (HSPA1A), gene 3303; test: LTEA_HepaRG_HSPA1A: Life Technologies and Expression Analysis (LTEA) Assay for Heat shock 70 kDa protein 1 (HSPA1A) using HepaRG (AID 2283502)
How it was run: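 Differentiated human HepaRG cells in serum-free induction medium were exposed in duplicate for 48 h to eight concentrations (top 100 uM, half-log steps, 0.5% DMSO). HSPA1A mRNA was quantified by qRT-PCR, normalized to ACTB, GAPDH and POLR2A, and fitted bidirectionally against DMSO.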

[16] = read-out: Hypoxia-inducible factor 1-alpha (Homo sapiens) (UniProt Q16665); test: LTEA_HepaRG_HIF1A: Life Technologies and Expression Analysis (LTEA) Assay for Hypoxia-inducible factor 1 (HIF1A) Trancription factor using HepaRG (AID 2283503)
How it was run: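 HepaRG, 48 h exposure, 8-pt half-log series from 100 uM, 0.5% DMSO vehicle, duplicates. Readout: HIF1A transcript by qRT-PCR (Fluidigm array), housekeeping-normalised. Bidirectional curve fit vs DMSO baseline.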

[17] = read-out: 3-Hydroxy-3-Methylglutaryl-CoA Synthase 2 (HMGCS2), HMGCS2 (gene 3158); test: LTEA_HepaRG_HMGCS2: Life Technologies and Expression Analysis (LTEA) Assay for 3-Hydroxy-3-Methylglutaryl-CoA Synthase 2 (HMGCS2) using HepaRG (AID 2283504)
How it was run: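 This steatosis marker was read as HMGCS2 mRNA change in HepaRG cells treated 48 h with up to 100 uM chemical. Normalisation used housekeeping genes; activity in either direction was fitted relative to 0.5% DMSO vehicle.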

[18] = read-out: HGF (gene 3082); test: LTEA_HepaRG_HGF: Life Technologies and Expression Analysis (LTEA) Assay for Hepatocyte Growth Facto (HGF) using HepaRG (AID 2283505)
How it was run: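 Using HepaRG monolayers kept in 0.5% DMSO, chemicals were tested in duplicate over eight half-log concentrations from 100 uM for 48 h. Endpoint: HGF mRNA change relative to DMSO, normalized to ACTB/GAPDH/POLR2A.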

[19] = read-out: Insulin Like Growth Factor 1 (IGF1), IGF1 (gene 3479); test: LTEA_HepaRG_IGF1: Life Technologies and Expression Analysis (LTEA) Assay for Insulin Like Growth Factor 1 (IGF1) using HepaRG (AID 2283506)
How it was run: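 Differentiated human HepaRG cells were dosed for 48 h in serum-free induction medium with 0.5% DMSO, eight half-log concentrations up to 100 uM, in duplicate. IGF1 mRNA was quantified by qRT-PCR normalized to ACTB, GAPDH, POLR2A; bidirectional fitting versus DMSO.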

[20] = read-out: Intercellular Adhesion Molecule 1 (ICAM1), ICAM1 (gene 3383); test: LTEA_HepaRG_ICAM1: Life Technologies and Expression Analysis (LTEA) Assay for Intercellular Adhesion Molecule 1 (ICAM1) using HepaRG (AID 2283507)
How it was run: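 Using the human liver line HepaRG, compounds are tested in duplicate over 48 h at concentrations up to 100 uM. Expression is determined by TaqMan qRT-PCR, normalized to endogenous controls, and analysed relative to 0.5% DMSO vehicle.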

Measured: AC50

Cytochrome P450 3A7 (Homo sapiens), sequence (P24462 whole entry, looked up): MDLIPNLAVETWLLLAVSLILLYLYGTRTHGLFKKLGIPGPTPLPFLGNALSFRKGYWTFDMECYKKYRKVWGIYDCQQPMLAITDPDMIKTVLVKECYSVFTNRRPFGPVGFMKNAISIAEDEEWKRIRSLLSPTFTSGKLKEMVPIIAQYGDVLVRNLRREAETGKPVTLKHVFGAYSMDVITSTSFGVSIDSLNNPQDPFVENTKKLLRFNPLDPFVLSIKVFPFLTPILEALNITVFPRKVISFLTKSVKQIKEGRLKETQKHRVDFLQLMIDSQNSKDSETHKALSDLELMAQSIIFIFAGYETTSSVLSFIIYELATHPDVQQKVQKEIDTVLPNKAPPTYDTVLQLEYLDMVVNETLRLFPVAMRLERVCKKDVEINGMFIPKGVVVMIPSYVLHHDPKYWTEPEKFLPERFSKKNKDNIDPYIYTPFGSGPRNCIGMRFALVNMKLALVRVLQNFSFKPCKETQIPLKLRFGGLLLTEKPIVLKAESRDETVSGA
Hypoxia-inducible factor 1-alpha (Homo sapiens), sequence (Q16665 whole entry, looked up): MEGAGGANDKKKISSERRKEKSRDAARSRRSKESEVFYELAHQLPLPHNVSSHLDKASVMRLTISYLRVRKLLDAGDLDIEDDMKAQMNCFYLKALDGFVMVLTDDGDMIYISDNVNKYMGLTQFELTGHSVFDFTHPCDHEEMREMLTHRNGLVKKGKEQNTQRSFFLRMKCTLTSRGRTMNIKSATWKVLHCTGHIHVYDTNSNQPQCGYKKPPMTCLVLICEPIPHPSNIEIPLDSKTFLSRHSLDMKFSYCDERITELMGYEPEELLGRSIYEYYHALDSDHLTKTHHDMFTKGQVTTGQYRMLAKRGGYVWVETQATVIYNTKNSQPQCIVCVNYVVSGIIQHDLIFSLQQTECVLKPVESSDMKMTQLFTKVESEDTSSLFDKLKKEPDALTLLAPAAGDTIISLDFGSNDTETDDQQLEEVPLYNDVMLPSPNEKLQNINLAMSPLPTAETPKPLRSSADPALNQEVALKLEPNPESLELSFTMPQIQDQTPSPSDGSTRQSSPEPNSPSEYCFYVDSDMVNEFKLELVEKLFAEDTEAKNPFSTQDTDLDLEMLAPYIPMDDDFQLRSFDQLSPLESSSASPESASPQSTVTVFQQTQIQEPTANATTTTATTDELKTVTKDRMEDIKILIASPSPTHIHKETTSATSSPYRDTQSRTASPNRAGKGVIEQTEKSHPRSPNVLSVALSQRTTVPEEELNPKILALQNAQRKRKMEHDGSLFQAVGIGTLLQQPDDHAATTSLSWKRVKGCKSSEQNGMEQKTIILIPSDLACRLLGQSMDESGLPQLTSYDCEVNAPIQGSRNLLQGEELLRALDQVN

CC(=O)NC1(c2cccc(F)c2)CCN(CC[C@@]2(c3ccc(Cl)c(Cl)c3)CN(c3ccccc3)C(=O)CO2)CC1
active: [1] 41.5 µM | [3] 72.4 µM | [4] 41.5 µM | [5] 4.05 µM | [6] 75 µM | [8] 3.17 µM | [9] 38 µM | [10] 65.1 µM | [12] 41.5 µM | [15] 27.9 µM | [19] 13.1 µM | [20] 49 µM
inactive: [2] | [7] | [11] | [13] | [14] | [16] | [17] | [18]

Cc1cc(CCN2CCN(c3nsc4ccccc34)CC2)cc2c1NC(=O)CC2(C)C
inactive: [2] | [3] | [6] | [11] | [14] | [16] | [18] | [20]
active: [1] 71.9 µM | [4] 9.92 µM | [5] 79.5 µM | [7] 69.7 µM | [8] 58.6 µM | [9] 80.6 µM | [10] 81.9 µM | [12] 76.8 µM | [13] 50 µM | [15] 50 µM | [17] 78 µM | [19] 70.5 µM

CN1CCC[C@H]1c1cccnc1
not listed: [16]
inactive: all other assays above

OC1CCC(C2CCCCC2)CC1 (configuration not stated)
inactive: all assays above

NC(=O)N1C(=O)C(C(=O)c2cc(Cl)cs2)c2cc(F)c(Cl)cc21 (configuration not stated)
inactive: [4] | [13] | [14] | [18]
active: [1] 22.9 µM | [2] 50 µM | [3] 79.3 µM | [5] 24.8 µM | [6] 13 µM | [8] 24.1 µM | [9] 16.6 µM | [10] 19.5 µM | [11] 34.1 µM | [12] 30.4 µM | [15] 72.3 µM | [16] 22.7 µM | [17] 20.7 µM | [19] 24.8 µM | [20] 19.9 µM

CC[C@H](c1ccc(O)cc1)[C@@H](CC)c1ccc(O)cc1
inactive: [1] | [2] | [5] | [8] | [14] | [18] | [20]
active: [3] 78.7 µM | [4] 88.4 µM | [6] 70.3 µM | [7] 80.7 µM | [9] 78.8 µM | [10] 87.3 µM | [11] 79.8 µM | [12] 66.3 µM | [13] 70.2 µM | [15] 94.4 µM | [17] 79.4 µM | [19] 86.3 µM

COCC(C)O (configuration not stated)
inactive: all assays above

CCc1ccc(CCOc2ccc(CC3SC(=O)NC3=O)cc2)nc1 (configuration not stated)
active: [1] 91.3 µM | [3] 15.1 µM | [4] 15.9 µM | [7] 88.3 µM | [8] 84 µM | [9] 68.5 µM | [10] 78.1 µM | [11] 14.2 µM | [12] 11 µM | [13] 68.3 µM | [15] 23.6 µM | [17] 85.2 µM | [19] 64.9 µM | [20] 50 µM
inactive: [2] | [6] | [14] | [16] | [18]

Oc1cc2ccccc2c2ccccc12
active: [9] 3.01 µM
inactive: all other assays above

CC1=C(/C=C/C(C)=C/C=C/C(C)=C/C(=O)O)C(C)(C)CCC1
active: [2] 28 µM | [4] 0.495 µM | [7] 13.6 µM | [8] 10.2 µM | [9] 29.6 µM | [10] 5.61 µM | [13] 25.8 µM | [17] 23.9 µM | [19] 31.8 µM
inactive: [1] | [3] | [6] | [11] | [12] | [14] | [18]
